# Assay results from PubChem BioAssay.
# Values without a mark were called inactive. No rule for the calls is given here.
# Molecular target: Pantothenate synthetase (Mycobacterium tuberculosis (strain ATCC 25618 / H37Rv)) (UniProt P9WIL5)
# Assay: Recombinant Mtb pantothenate synthetase (PanC) inhibitors, coupled enzyme, confirmatory (AID 375);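 also: 0% = full reaction with vehicle and 100% = no enzyme background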
# Conditions: coupled enzyme assay; at 10 µM, active compounds read high
# Pantothenate synthetase (Mycobacterium tuberculosis (strain ATCC 25618 / H37Rv)), sequence (P9WIL5 whole entry, looked up): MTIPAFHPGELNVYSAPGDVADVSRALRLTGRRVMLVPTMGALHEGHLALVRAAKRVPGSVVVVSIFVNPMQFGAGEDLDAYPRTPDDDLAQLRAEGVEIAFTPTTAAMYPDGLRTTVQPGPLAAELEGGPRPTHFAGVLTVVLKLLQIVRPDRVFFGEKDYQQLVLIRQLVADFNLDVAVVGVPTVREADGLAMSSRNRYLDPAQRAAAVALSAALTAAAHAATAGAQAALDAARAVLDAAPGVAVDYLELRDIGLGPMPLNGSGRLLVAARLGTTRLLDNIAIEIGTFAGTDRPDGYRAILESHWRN
row,Structure (SMILES),inhibition [%]
1,CCOC(=O)C1CCN(C(=O)c2ccc(Cl)c(Cl)c2)CC1,8
2,CN1CCN(C(=O)c2ccccc2N(Cc2ccccc2)S(C)(=O)=O)CC1,0
3,O=C(NCc1ccc(F)cc1)C1CCN(C(=O)NCc2ccccc2)CC1,0
4,CC(C)CNS(=O)(=O)c1ccc(CCC(=O)NCc2ccco2)cc1,2
5,CCN(CC)C(=O)CSc1nnc(-c2cc(OC)cc(OC)c2)o1,0
6,CCN(CC)Cc1csc(C(N)=O)c1,5
7,CCCOc1ccccc1NC(=O)c1c(-c2ccccc2)noc1C,1
8,CC(C)C12CN3CC(C(C)C)(CN(C1)C3c1ccc3c(c1)OCO3)C2=O (stereo not given),0
9,CCOC(=O)C1CCN(C(=O)CSc2cc(=O)n(CC)c3ccccc23)CC1,4
10,Cc1noc(C)c1C(=O)N1CCN(C(=O)c2sc3cc(Cl)ccc3c2Cl)CC1,7
11,O=C(O)c1ccc(S(=O)(=O)Cc2ccccc2)cc1,0
12,COc1ccc(Oc2nc(Oc3ccc(OC)cc3)nc(Oc3ccc(OC)cc3)n2)cc1,0
13,Cc1noc(C)c1CSc1nnc2n(-c3ccccc3)c(=O)c3ccccc3n12,0
14,CCC(C)(C)NC(=O)CN(C(=O)c1snc(C(N)=O)c1N)c1ccc2c(c1)OCO2,11
15,Cc1cc2c(s1)c1cnn(CC(=O)NCCc3ccccc3)c(=O)c1n2C,0
16,CCOC(=O)C1/C(=N\O)CC(C)(O)C(C(=O)OCC)C1c1ccc(N(C)C)cc1 (stereo not given),0
17,COC(=O)c1ccc(NC(=O)CN2CCCC2)cc1,0
18,OCCN1CCN(CCCN2c3ccccc3Sc3ccc(Cl)cc32)CC1,0
19,COC(=O)c1ccccc1NC(=O)c1cc(-c2ccc(OC)c(OC)c2)on1,0
20,COc1ccc([C@@H]2Sc3ccccc3N(CCN(C)C)C(=O)[C@@H]2OC(C)=O)cc1,2

row,Structure (SMILES),inhibition [%]
1,Cc1cc(-n2c(C)cc(C(=O)CSc3nnnn3-c3ccc(Cl)cc3)c2C)no1,7
2,Cn1c(=O)c2c(nc(NCCCO)n2CCc2ccccc2)n(C)c1=O,0
3,O=S(=O)(c1ccc2c(c1)OCCO2)N(Cc1ccc(F)cc1)Cc1nnc(-c2cccs2)o1,5
4,CCCCP(=O)(CCCC)c1ccccc1C(=O)O,3
5,COc1ccccc1NC(=O)CSc1nnc(-c2ccncc2)n1CC1CCCO1 (stereo not given),0
6,CCCc1cc(=O)n2[nH]c(-c3ccc(Br)cc3)cc2n1,0
7,CCN(CC)S(=O)(=O)c1cccc(-c2nnc(SCC(N)=O)n2CCc2ccccc2)c1,0
8,COc1ccc(/C(O)=C2\C(=O)C(=O)N(c3cc(C)on3)C2c2ccccc2OC)cc1 (stereo not given),0
9,COc1cc(/C=N/n2c(C)nnc2C)cc(OC)c1OC,4
10,CC1CCN(S(=O)(=O)c2ccc(S(=O)(=O)NCC(=O)C(C)(C)C)cc2)CC1,2
11,COC(=O)CN(c1ccc2c(c1)OCO2)S(C)(=O)=O,4
12,Cn1c(SC/C=C/c2ccccc2)nnc1-c1cnccn1,1
13,c1cncc(-c2nnc(SCCSc3nnc(-c4cccnc4)o3)o2)c1,0
14,CCN(CC)c1nc2cc(OC)ccc2cc1C#N,0
15,CC1CCCN(C(=O)CN2CCN(C(=O)c3ccco3)CC2)C1 (stereo not given),0
16,NCC(O)COc1ccc2c(c1)OCO2 (stereo not given),0
17,CCc1nn(CC(=O)NCCCN2CCc3ccccc3C2)c(=O)c2cc3sccc3n12,8
18,Clc1ccc(Nc2ncnc3c2cnn3-c2ccccc2)cc1,6
19,Cc1cc(C)c2c(=O)[nH]c(=O)n(Cc3ccccc3)c2n1,0
20,CCc1ccc2[nH]c(=O)c(C(c3nnnn3CC3CCCO3)N3CCN4CCCC4C3)cc2c1 (stereo not given),4
